Source: PubChem BioAssay (National Center for Advancing Translational Sciences (NCATS))
Compounds with a hit are over-represented: about 12% of the library has one in this group of screens.
Pf growth 96h: P. falciparum growth inhibition at 96 hour, primary screen for plastid delayed-death inhibitors. AID 504834. Potency, µM (highest dose often 28.7 µM), inactives show at the highest dose activity change, negative = inhibition, most hits filed as inhibitors. P. falciparum luciferase reporter growth, 96 h. actives 6.9% (n = 320,000); also: % is scaled to controls: 0 for no effect and ±100 for the full control effect
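Erythrocytes infected with luciferase-expressing P. falciparum were dispensed at 2% hematocrit and 0.05% parasitemia (final), then incubated with compounds 96 hours at 37 C in 5% CO2. Luminescence after detection reagent addition reported growth.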
NS1 function inh: blocks influenza NS1 protein function; Potency, µM (doses to about 46.1 µM), inactives show at the highest dose activity, positive = more growth; actives 0.4% (n = 270,000); calls by dose curve; also: actives are rising curves; nearly all actives have a fitted effect of over 50% in size
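OD600 was taken as the measure of yeast growth restored by compound in an NS1-expressing S. cerevisiae strain. Cells had been washed out of glucose medium and diluted 1:100 into galactose -URA medium, pH 6.0.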
AMA1-RON2 inh: disrupts binding of P. falciparum AMA1 to RON2 | Potency, µM (top dose mostly 58.2 µM), without a hit: at the top dose activity change, negative = inhibition, hits mostly inhibitors | AlphaScreen AMA1-biotinylated RON2 peptide binding | actives 0.2% (n = 360,000);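 also: 0% = vehicle wells and -100% = peptide control; nearly all actives have a fitted effect of over 45% in size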
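AMA1 (3D7) with his tag at 25 nM final met compounds first, then biotinylated RON2 peptide at 25 nM; detection used donor plus acceptor beads, 10 µg/mL apiece, read by AlphaScreen after 30 min at room temperature.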
HCV inh: inhibitors of hepatitis C virus infection | Potency, µM (highest dose often 41.8 µM), for inactives: at the highest dose activity change, negative = inhibition, hits mostly inhibitors | actives 3.4% (n = 340,000) | Huh7.5.1 HCVcc-Cre infection, luciferase reporter, 44 h; also: % is scaled to controls: 0 for no effect and ±100 for the full control effect
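A cell-based infection assay in which seeded cells (1,000 per well) receive test compound after 4 h, are inoculated with HCVcc-Cre at approximately 0.5 moi, and are incubated 44 h before luminescence detection.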
Pf growth 48h: P. falciparum growth inhibition at 48 hours (one generation); AID 504832; Potency, µM (highest dose often 28.7 µM), inactives show at the highest dose activity change, negative = inhibition, actives largely listed as inhibitors; P. falciparum luciferase growth in erythrocytes, 48 h; actives 5.9% (n = 310,000); also: % is scaled to controls: 0 for no effect and ±100 for the full control effect
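Luciferase-expressing parasites in RBCs, 2% Hct / 0.1% parasitemia final; RPMI 1640 + 0.5% Albumax; 37 C, 5% CO2, one generation; luminescence read-out, lower signal = inhibition.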
SARS PLpro yeast: blocks SARS-CoV papain-like protease in a yeast assay; Potency, µM (highest dose often 32.9 µM), for inactives: top-dose activity, positive = growth rescue, actives largely listed as activators; AID 485353; actives 0.19% (n = 330,000); S. cerevisiae expressing SARS-CoV PLpro, growth rescue; calls by dose curve; also: 0% is about no effect; nearly all actives have a fitted effect of over 55% in size
The depositor's hits bear a star; u = inconclusive; x = no result shown. Unless noted, calls follow the shape of the dose curve; as a rule, active = well fitted curve in the direction sought with a large enough effect; inconclusive = small, poorly fitted or top-dose-only effect, or another doubt; inactive = no such curve, though single readings can be large; an effect the other way counts as inactive or inconclusive. Potency is read from the fitted curve at half-maximal effect.

SMILES	Pf growth 96h	NS1 function inh	AMA1-RON2 inh	HCV inh	Pf growth 48h	SARS PLpro yeast
CCn1c(CCCc2nc3c([nH]2)c(=O)n(C)c(=O)n3C)nc2c1c(=O)n(C)c(=O)n2C	x	-5.3%	x	x	x	x
COC(=O)c1cc(S(=O)(=O)NCc2ccc3c(c2)OCO3)cn1C	u	1.3%	-1.6%	11.8%	1.3%	1.1%
CCOC(=O)c1nnn(-c2ccc([N+](=O)[O-])cc2[N+](=O)[O-])c1C	1.9%	x	2.3%	u	11.7µM*	-4.5%
CSc1ccc(S(=O)(=O)N2CCC(C(=O)NCc3ccco3)CC2)cc1	u	9.9%	18.7%	4.2%	1.65µM*	16.2%
COC(=O)CCCC(=O)O	x	2.8%	x	x	x	x
COc1ccc(-c2csc(CCN3N=C(C)CC3=O)n2)cc1	u	9.0%	11.3%	-16.7%	4.15µM*	-0.2%
Cc1sc2nc(SCC(=O)NCCO)n(C)c(=O)c2c1C	9.28µM*	-7.9%	-1.5%	-2.1%	6.6%	-7.3%
Cc1ccc(OCCCCN2CCCCC2)c(C)c1	u	-6.9%	9.4%	15.7%	42.6%	-2.3%
CN(C)CCCNc1c2c(nc3ccccc13)CCC2	1.7%	-1.4%	-1.1%	u	10.4µM*	1.3%
CCN(CC(=O)NC(C)(C)C)C(=O)CCl	u	4.1%	3.8%	u	11.7µM*	7.0%
Cn1c(CNC(=O)CNC(=O)Cc2ccccc2)cc(=O)n(C)c1=O	20.1%	21.8%	-7.2%	18.2%	16.2%	2.4%
COc1ccc(-c2cc3ccccc3n2CC(O)CN2CCC(C)CC2)cc1 (stereo not given)	41.3%	-0.2%	-20.7%	0.5%	u	-6.9%
CC(C(=O)Nc1ccccc1-c1ccccc1)N1CCN(C(=O)c2ccccc2)CC1 (stereo not given)	u	-13.4%	1.7%	-2.6%	u	-0.5%
Clc1nc(Cl)nc(-c2cn(-c3ccccc3)c3ccccc23)n1	-4.1%	3.0%	u	-6.0%	31.2%	0.0%
COc1cc(OC)c2cc(C(=O)N[C@@H](Cc3ccccc3)C(=O)O)n(C)c2c1	4.4%	0.8%	7.5%	18.6%	2.5%	0.7%
O=C(CSc1nnc(-c2ccncc2)n1Cc1ccco1)Nc1nc(-c2ccccc2)cs1	23.8%	5.6%	12.9%	10µM*	x	9.2%
CC(=O)N1CCN(c2ccc([N+](=O)[O-])c(-n3nc(C)cc3C)c2)CC1	18.0%	-0.2%	-6.0%	-7.2%	-19.6%	5.3%
OCC1(CC2CCCCO2)CCN(Cc2cccc(O)c2)CC1 (stereo not given)	-12.5%	1.7%	20.8%	2.4%	5.7%	0.6%
Cc1sc2ncn(CC(=O)Nc3cccc(S(N)(=O)=O)c3)c(=O)c2c1-c1ccccc1	0.6%	13.9%	1.4%	-3.4%	11.0%	0.3%
O=C(N/N=C/c1cccc(F)c1)c1c(O)c2ccccc2[nH]c1=O	-12.9%	-2.7%	61.6%	12.6µM*	17.5%	-47.9%
O=C(Cc1cnc2ncnn2c1)N1CCc2c([nH]c3ccccc23)C1c1ccccc1F (stereo not given)	-8.5%	4.0%	-8.2%	7.8%	-2.8%	-1.0%
CC(=O)Nc1ccc(N2C(=O)CSC2c2cccc([N+](=O)[O-])c2)cc1 (stereo not given)	44.6%	x	-6.8%	19.1%	6.6%	-3.7%
Cc1ccc(C)c(C2(O)CC(C)N(C)CC2C)c1 (stereo not given)	6.57µM*	4.8%	-4.6%	-2.9%	-1.6%	1.0%
Cc1nn(C(C)C(=O)NCc2ccco2)c(C)c1[N+](=O)[O-] (stereo not given)	-6.5%	2.4%	-2.5%	10.2%	-5.0%	-1.6%
CCCCOn1c(C)c(C(C)=O)c2c3no[n+]([O-])c3ccc21	91.1%	9.1%	-11.6%	-10.2%	u	2.4%
O=[As](O)(O)c1ccc(Cc2ccc([As](=O)(O)O)cc2)cc1	x	-38.7%	x	x	x	x
CC(=O)Oc1ccc(N(C(C)=O)S(=O)(=O)c2ccc(C)c([N+](=O)[O-])c2)cc1	2.62µM*	-0.2%	-7.5%	18.3%	3.0%	-11.4%
COc1ccc(CNC(=O)c2ccccc2SCC(=O)NCc2ccco2)cc1	18.5%	x	1.9%	11.5%	-6.6%	4.7%
CCN1CCN(Cc2c(O)ccc3c(=O)c(-c4ccc(OC)c(OC)c4)c(C)oc23)CC1	-16.2%	-13.5%	1.0%	7.4%	u	11.6%
